Screening data as filed in PubChem.
NSD2 inh: inhibitors of human histone methyltransferase NSD2. inhibition, % at 12.5 µM. O96028. NSD2 peptide methylation, AlphaScreen, 120 min. 310,000 tested, 0.54% active; in the data active = inhibition above about 50%
Ecoli rRNA inh: inhibitors of bacterial rRNA selective over humanized ribosomes | GFP signal change (wild-type ribosome), % (no concentration beside the values) | E. coli WT GFP vs humanized-ribosome RFP mutants, fluorescence, 24 h; stronger effect = lower value; DMSO median 0, no signal -100 | 350,000 tested, 1.6% active;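 active = significant combined selectivity score with lowered wild-type GFP, culture density cut under 30%, mutant RFP and density less affected; inactive = any of these conditions unmet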
RAD52 anneal inh: inhibitors of human RAD52 DNA annealing | P43351 | recombinant RAD52 DNA annealing, FRET fluorescence | inhibition, % at 18.7 µM | 360,000 tested, 0.46% active | AID 651710;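 active = every replicate showing at least 50% inhibition; inconclusive = mean inhibition at least 50% but not in every replicate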
Target sequence (P43351 whole entry, looked up): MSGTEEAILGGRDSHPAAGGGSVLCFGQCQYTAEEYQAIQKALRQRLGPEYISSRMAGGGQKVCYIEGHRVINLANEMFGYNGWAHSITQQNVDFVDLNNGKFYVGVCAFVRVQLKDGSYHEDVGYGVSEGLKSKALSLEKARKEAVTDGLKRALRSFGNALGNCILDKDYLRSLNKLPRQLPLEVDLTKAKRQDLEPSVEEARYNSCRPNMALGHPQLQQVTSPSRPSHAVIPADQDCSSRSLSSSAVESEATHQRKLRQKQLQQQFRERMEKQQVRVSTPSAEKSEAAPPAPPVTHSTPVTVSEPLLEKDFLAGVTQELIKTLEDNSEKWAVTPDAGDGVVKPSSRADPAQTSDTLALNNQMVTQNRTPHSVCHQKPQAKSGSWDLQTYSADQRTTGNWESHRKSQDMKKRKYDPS
CASP6 VEID inh: caspase-6 (human) enzyme inhibition. P55212. purified caspase-6, Z-VEID-R110 cleavage fluorescence. inhibition, % at 12.5 µM. 350,000 tested, 0.53% active. AID 686996;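 active = mean inhibition across replicates at least about 35%, with every replicate also reaching that limit, limit read from the data; inconclusive = only one of the two criteria met; inactive = neither criterion met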;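 also: 0% = median of neutral control wells and 100% = no fluorescence left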
AF4-AF9 inh: inhibitors of human MLL-AF4/AF9 interaction; P42568; AlphaScreen, biotin-AF4 peptide binding to FLAG-AF9; inhibition, % at 10 µM; 350,000 tested, 0.47% active; AID 651704;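 active = every replicate reaching a set inhibition limit, whatever the replicate mean, cut at about 25% in these data; inconclusive = mean inhibition reaches that limit but some replicates miss it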;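 also: 0% = plate neutral control median and 100% = total signal loss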
The depositor's hits bear a star; u = inconclusive; x = no result given; + = active, no number; ! = not active in a repeat. Compounds with a hit are over-represented: about 2.5% of the library has one in this group of screens.

SMILES	NSD2 inh	Ecoli rRNA inh	RAD52 anneal inh	CASP6 VEID inh	AF4-AF9 inh
Cc1[nH][nH]c(=O)c1C(c1c(C)[nH][nH]c1=O)c1cn(Cc2ccc(F)cc2)c2ccccc12	88*	x	x	x	x
CO[C@H]1CC[C@@H]2CCN(C)C(=O)C[C@H](c3ccccc3)CN(C)C(=O)c3cccc(C#N)c3OC[C@@H]1O2	x	1	-3	-3	1
O=S(=O)(c1cccs1)N1CCCCN2[C@@H](CO)[C@@H](c3ccc(C4=CCCC4)cc3)[C@@H]2C1	x	-34*	41	-4	3
Cn1nnnc1SCC(=O)NCc1cccc(C(=O)O)c1	0	x	x	x	x
Fc1ccc(-c2ccc(C3[C@@H]4CN(Cc5ccccc5)C[C@H]3N4)cc2)cc1 (some centres undefined)	x	-58	78*!	-2	20
COc1cccc(-c2ccc(C3[C@H]4CNC[C@@H]3N4S(=O)(=O)c3cccc(Cl)c3)cc2)c1 (some centres undefined)	x	-57	53*	0	-6
O=C(c1ccccn1)N1CC(=O)N2[C@@H](CO)[C@@H](c3ccc(C#CCc4ccccc4)cc3)[C@@H]2C1	x	0	-4	1	-4
Cc1cc(OC(=O)c2ccc(Cl)cc2Cl)c([N+](=O)[O-])c(=O)[nH]1	x	-1	-11	9	37*
O=S(=O)(Nc1cc(Sc2ncn[nH]2)c(O)c2ccccc12)c1ccccc1	+	-52	5	100*	1
O=C(Nc1ccccn1)c1ccc(Cl)c(S(=O)(=O)N2CCc3ccccc32)c1	-2	-28*	-17	1	-2
CC(C)C[C@@H]1COc2cccc(N3CCN(Cc4ccccc4F)CC3)c2S(=O)(=O)N1	x	-35*	-34	-1	4
CCc1nc2ccc(C(=O)NCCOc3ccc(OC)cc3)cn2c1N(C)Cc1ccc(N(C)C)cc1	2	-23*	-97	-2	14
COc1ccc(/C=C/CN2CCCC(CO)(Cc3cccc(Cl)c3)C2)cc1 (centres undefined)	2	-47*	-33	4	5
Cc1ccn2c(=O)nc(SCC(=O)N3CCC(C)CC3)nc2c1	4	7	-8	52*	-1
CN(/N=C/Cc1nnnn1-c1ccc(Cl)cc1)c1ccccc1	2	-22*	-4	3	x
O=c1[nH]n2c(=O)c3c([nH]c2c1N=Nc1cccc(Cl)c1)CCC3	10	x	x	x	x
O=C(Nc1ccccc1)N1C[C@@H]2N[C@H](C1)[C@@H]2c1ccc(/C=C/c2ccccc2)cc1	x	-25*	72*	0	29*
Cc1ccc(S(=O)(=O)N(C)C[C@H]2OCCCC[C@H](C)Oc3ccc(NC(=O)c4ccccc4)cc3C(=O)N([C@@H](C)CO)C[C@@H]2C)cc1	x	2	-51	0	2
C[C@H]1CN([C@@H](C)CO)C(=O)Cc2cc(NC(=O)C3CC3)ccc2O[C@@H]1CN(C)S(=O)(=O)c1ccc(F)cc1	x	1	-3	4	-2
COc1ccc2c3c([nH]c2c1)[C@H](CO)N(C(=O)Nc1c(C)noc1C)CC31CN(CC2CC2)C1	x	0	x	x	x
CN(Cc1ccccc1)CC(O)CC(O)c1ccccc1 (centres undefined)	x	x	7	-3	-3
O=C(O)CSc1c(-c2ccccc2)c2cc(Cl)ccc2[nH]c1=O	0	-28*	-14	-1	10
O=C(/C=C\c1ccccc1OC(=O)c1ccccc1F)c1cc2ccccc2o1	-1	-23*	-13	-2	7
O=C(Cc1ccccn1)N1CC2(C1)[C@H](c1ccccc1)[C@H](CO)N2C(=O)c1ccncc1	x	4	-252	-1	-3
O=C(Cc1ccccc1)N[C@H]1CC[C@H](CC(=O)N2CCCCC2)O[C@@H]1CO	x	3	3	0	0
SMILES	NSD2 inh	Ecoli rRNA inh	RAD52 anneal inh	CASP6 VEID inh	AF4-AF9 inh
O=C(/C=C/Nc1ccccc1C(=O)O)c1cccs1	-3	x	x	x	x
COc1ccc(CCN(C)Cc2c(O)ccc3ccccc23)cc1OC	12	-14	-16	-6	2
NCC[C@@H]1CC[C@@H](NC(=O)CCN2CCCCC2)[C@H](CO)O1	x	1	3	0	19
COc1cc2[nH]c(=S)nc(NCCc3ccc(C)cc3)c2cc1OC	-2	-26*	-14	4	3
O=C(NC[C@H]1CC[C@@H]2[C@@H](CN2Cc2ccccc2F)O1)C1CC1	x	x	-3	0	-3
O=C(CSc1nnc(SCC(=O)c2ccco2)s1)c1ccco1	3	x	x	x	x
C[C@@H]1CN([C@H](C)CO)C(=O)c2c(c3ccccc3n2C)-c2ccccc2CO[C@@H]1CN(C)Cc1ccncc1	x	-17	13	1	2
O=C(O)c1ccc(NC2=C(Cl)C(=O)c3ccccc3C2=O)cc1	x	-20	-13	29	5
CO[C@H]1CN(C)C(=O)c2cc(NC(=O)Nc3ccccc3)ccc2OC[C@@H](C)N(C(=O)Nc2c(C)noc2C)C[C@H]1C	x	-4	7	36*	1
C[C@H](CO)N1C[C@H](C)[C@@H](CN(C)S(=O)(=O)c2cn(C)cn2)Oc2ccc(NC(=O)Cc3ccccc3)cc2CC1=O	x	0	x	x	x
COc1cccc(/C=N/NC(=O)c2ccc(CN3c4cccc5cccc(c45)S3(=O)=O)cc2)c1	-2	8	-12	-2	3
NS(=O)(=O)c1cccc(NC(=O)Nc2ccc(Cl)cc2)c1	x	-31*	-11	0	-6
CO[C@H]1CN(C)C(=O)c2cc(NC(C)=O)ccc2OC[C@@H](C)N(C(=O)Cc2ccccn2)C[C@@H]1C	x	4	-20	-2	29*
COc1cccc(/C=N/NC(=O)c2cc(-c3cccn3C)n[nH]2)c1	5	-24*	5	-2	x
C[C@@H]1CCCCO[C@H](CN(C)S(=O)(=O)c2ccccc2)[C@H](C)CN([C@@H](C)CO)C(=O)c2cc(NS(=O)(=O)c3ccccc3)ccc2O1	x	-6	-68	-6	2
CO[C@@H]1CN(C)C(=O)c2ccc(NC(=O)NC3CCCCC3)cc2OC[C@@H](C)N(C(C)=O)C[C@H]1C	x	3	x	x	x
Cc1ccccc1NC(=O)CN1C(=O)S/C(=C\c2ccc(-c3cc(C(=O)O)ccc3C)o2)C1=O	14	-5	-436	0	-1
COc1cccc(NC(=O)c2ccc3c(c2)OCO3)c1	-2	-1	-5	1	4
C/C(CC(=O)Nc1cc(C)ccn1)=N\NC(=O)c1cccc(C)c1O	-2	-57	1	53*	4
C[C@H](CO)N1C[C@H](C)[C@H](CN(C)S(=O)(=O)c2cccc(C#N)c2)OCc2ccccc2-c2c(n(C)c3ccccc23)C1=O	x	-10	28	1	3
O=C(c1ccccc1)N(Cc1cccs1)C1CCS(=O)(=O)C1 (centres undefined)	-1	5	-9	11	-3
O=C(Nc1cccnc1)c1ccccc1NS(=O)(=O)c1ccc(F)cc1	-2	-32*	-13	-3	2
